Screening data as filed in PubChem.
Compounds with a hit are over-represented: about 4.3% of the library has one in this group of screens.
FAS-TE inh = inhibitors of human fatty acid synthase thioesterase domain. P49327. recombinant FAS-TE, OMFH fluorogenic substrate, fluorescence endpoint. inhibition, % at 15 µM. 0.67% of 360,000 active. AID 602261;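 active = compounds whose normalised, plate-corrected inhibition of enzyme fluorescence in the single-dose primary screen is 50% or more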;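 note: 0% = DMSO with enzyme and 100% = substrate without enzyme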
ADAM17 inh = inhibitors of human ADAM17. P78536. recombinant ADAM17, EDANS/DABCYL FRET peptide cleavage. inhibition, % at 6.95 µM. 0.83% of 370,000 active;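 active = inhibition above the mean of compounds lying between control limits plus 3 SD, set per campaign, cut at about 8.5% in these data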;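 note: 0% = DMSO-only wells as the low control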
GRIN3A LBD mod = modulators (binders) of human NR3A ligand-binding domain; Tm shift relative to glycine control, % at 25 µM; NR3A LBD differential scanning fluorimetry, Tm shift; 0% = protein alone, 100% = glycine-bound protein; 2.5% of 340,000 active;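 active = melting temperature shift of at least 10% of the positive control shift, at one fixed dose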
ADAM10 inh = inhibitors of human ADAM10. O14672. recombinant ADAM10, EDANS/DABCYL FRET peptide cleavage, 3 h. inhibition, % at 7 µM. 0.62% of 370,000 active;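 active = inhibition above a per-campaign cutoff equal to the mean of compounds falling between control-based bounds plus 3 SD, cut at about 20% in these data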;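 note: 0% = DMSO wells while the 100% control is not disclosed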
sPLA2-III inh = Blocks human group III sPLA2 activity | Q9NZ20 | QFRET BODIPY PC-A2 liposome hydrolysis, fluorescence | inhibition, % at 12.2 µM | 0.56% of 370,000 active;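 active = inhibition above mean plus 3 SD of compounds lying within the high and low control bounds, cut at about 19% in these data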;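 note: 0% = median of test compound wells and 100% = no enzyme DMSO wells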
Target sequence (Q9NZ20 whole entry, looked up): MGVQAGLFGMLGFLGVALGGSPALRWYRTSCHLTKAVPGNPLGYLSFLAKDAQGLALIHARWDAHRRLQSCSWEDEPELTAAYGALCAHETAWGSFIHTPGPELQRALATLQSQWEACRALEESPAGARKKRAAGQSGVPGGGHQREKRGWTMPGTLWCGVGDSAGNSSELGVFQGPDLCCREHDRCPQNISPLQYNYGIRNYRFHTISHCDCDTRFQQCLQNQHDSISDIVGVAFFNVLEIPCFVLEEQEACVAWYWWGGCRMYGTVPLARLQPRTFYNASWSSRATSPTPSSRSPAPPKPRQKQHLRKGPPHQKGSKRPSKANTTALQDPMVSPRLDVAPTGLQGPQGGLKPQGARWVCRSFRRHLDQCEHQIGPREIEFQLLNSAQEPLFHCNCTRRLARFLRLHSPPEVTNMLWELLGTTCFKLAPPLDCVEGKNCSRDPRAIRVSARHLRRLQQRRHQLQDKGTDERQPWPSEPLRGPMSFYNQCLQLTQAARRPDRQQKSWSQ
ADAM10 counter = inhibits human ADAM10 in ADAM17 exosite counter-screen | shares compounds with ADAM17 inh | recombinant ADAM10, EDANS/DABCYL FRET peptide cleavage, 3 h | 47% of 2,900 active | AID 743256 | inhibition, % at 6.95 µM;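 active = mean inhibition over the triplicate runs exceeds the activity threshold set in the earlier primary screen, cut at about 20% in these data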;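 note: 0% = DMSO wells and 100% = marimastat wells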
ADAM17 confirm = human ADAM17 inhibition, confirmation; AID 743257; shares compounds with ADAM17 inh; inhibition, % at 6.95 µM; recombinant ADAM17, EDANS/DABCYL QFRET peptide cleavage; 65% of 2,900 active;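 active = mean inhibition across replicates above the hit cutoff set in the primary screen, cut at about 8.5% in these data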;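 note: 0% = DMSO wells and 100% = marimastat wells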
The depositor's hits bear a star; . = no result given.

SMILES | FAS-TE inh | ADAM17 inh | GRIN3A LBD mod | ADAM10 inh | sPLA2-III inh | ADAM10 counter | ADAM17 confirm
CCN1C(=O)C(CC(=O)Nc2ccc(OC)cc2)N(CCc2ccc(OC)cc2)C1=S (configuration not stated) | 17 | 11* | -1 | 18 | -31 | 32* | 15*
Cc1cc(=O)n(Cc2ccc(OC(C)C)cc2)c(=S)[nH]1 | -4 | 10* | 0 | 7 | 4 | 14 | 9.9*
CC(C)(C)OC(=O)N1CCC(c2ccc[nH]2)(c2c[nH]c3ccccc23)CC1 | . | 0 | . | 2 | -23 | . | .
COc1ccccc1NC(=O)c1ccc(Cl)c(S(=O)(=O)N2CCCCC2)c1 | 19 | 10* | 0 | 14 | -18 | 3 | 3
Cc1ccccc1NC(=O)Cc1nc(COC(=O)c2ccc(Cl)nc2)cs1 | -14 | 8.7* | 1 | -10 | -20 | 7 | 5
Cc1cc(F)cc(-c2cc(C(=O)NCc3cccc(Cl)c3)[nH]n2)c1 | 9 | 9.1* | . | 12 | -7 | 6 | 2
COc1ccc(CCNS(=O)(=O)c2ccc(N3CCCC3=O)cc2)cc1 | -2 | 12* | 1 | 12 | -3 | -4 | -2
CC(C)CCNC(=O)CSc1nc2c(c(=O)[nH]1)CCC2 | . | 0 | . | 4 | -6 | . | .
CCc1c(-c2ccc(F)cc2F)ncn1CCc1ccccc1OC | . | 1 | . | 7 | 2 | . | .
CCC(=O)c1ccc(OCC(=O)OCC(=O)c2c(N)n(C)c(=O)n(C)c2=O)cc1 | 2 | -3 | 1 | -15 | 0 | . | .
Cc1ccc(NC(=O)c2ccc3snnc3c2)cc1 | 1 | 2 | 1 | 8 | -1 | . | .
Cc1ccc(-n2c(COc3ccccc3)nnc2SCC(=O)Nc2ccccc2-c2ccccc2)cc1 | . | 8.9* | . | 16 | -22 | 32* | 16*
O=C(OCC#CCSc1nnc(-c2cccc3ccccc23)o1)c1ccccc1F | . | -2 | . | -2 | 2 | . | .
COc1ccc(C[C@H]2CN3C(=NC[C@@H]3C)N2CCNC(=O)CCC2CCCCC2)cc1 | -9 | 11* | -2 | 18 | -4 | -11 | -1
COc1cccc(-c2cccc(-c3nc(C(=O)NCc4ccc5c(c4)OCO5)cc4c3[C@H](CCO)N(S(=O)C(C)(C)C)C4)c2)c1 (some centres not stated) | -7 | 19* | . | 16 | -5 | 13 | 10*
CN(C)S(=O)(=O)c1cc([N+](=O)[O-])ccc1N1CCCCCC1 | 11 | 10* | -1 | 13 | 8 | 18 | 11*
CC(C)=CCc1c2c(c3occ(-c4ccc(O)c(O)c4)c(=O)c3c1O)C=CC(C)(C)O2 | -5 | 11* | 27* | 7 | 10 | 13 | 8
COc1ccc(-c2nc(CCl)cs2)cc1 | 3 | -5 | 0 | -21 | -2 | . | .
CC(C)(C)N(Cc1ccccc1)C(=O)CSc1nc2ccccc2c(=O)[nH]1 | 5 | 9.0* | 0 | 16 | -2 | 10 | 6
CC(=O)C1=C(C)N(Cc2ccc(F)cc2)C(=S)NC1c1cccc(F)c1 (configuration not stated) | . | 3 | . | 11 | 3 | . | .
CCOC(=O)C1=C(C(=O)OCC)C2N(Cc3ccc(Br)cc3)c3ccccc3[C@@]23C[C@@H](C(=O)OC)N(S(=O)(=O)c2ccc(C(F)(F)F)cc2)C3=N1 (some centres not stated) | . | 9 | . | 4 | 9 | . | .
CCc1nc(SCC(=O)NNC(=O)C(C)C)c2ccccc2n1 | -15 | 0 | 1 | 2 | 6 | . | .
C#CCn1c(S(=O)(=O)Cc2ccc(F)cc2)nc(-c2ccccc2)c1-c1ccccc1 | 34 | 8.7* | 2 | 16 | -5 | 22* | 16*
